This is one part of a sample in which hits are shown more often than they occur.
TbPYK inhibitor: qHTS of Trypanosoma Brucei Inhibitors; pyruvate kinase (Trypanosoma brucei), Q57TT1; 0.12% of 410,000 active; TbPYK enzyme, Kinase-Glo Plus ATP luminescence, 45 min; AID 624173, 2012; Potency, µM (highest dose often 76.8 µM), hits mostly inhibitors; note: nearly all actives have a fitted effect of over 50% in size
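Screened from lowest to highest concentration, compounds were pinned into TbPYK/substrate mixtures, and ADP (130 uM final) was added. Plates sat at room temperature for 45 min prior to Kinase-Glo Plus detection by luminescence.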
Sm TGR inh: qHTS Assay for the Inhibitors of Schistosoma Mansoni Peroxiredoxins. 3% of 360,000 active. purified TGR, DTNB reduction, TNB absorbance 405 nm. Potency, µM (top dose mostly 114 µM), usual class: inhibitors. Schistosoma mansoni thioredoxin glutathione reductase (TGR), Q962Y6; note: nearly all actives have a fitted effect of over 60% in size
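First, TGR (20 nM dispensed) and NADPH were mixed with compound. Second, a 15 min room-temperature incubation followed. Third, further NADPH and then DTNB were added to start the reaction. Finally, TNB absorbance was monitored kinetically.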
LmPK inhibitor: qHTS Assay for Inhibitors of Leishmania Mexicana Pyruvate Kinase (LmPK) | Q27686 | purified LmPK, Kinase-Glo ATP luminescence, 1 h | Potency, µM (highest dose often 57.5 µM), hits mostly inhibitors | 0.37% of 290,000 active | AID 1721, 2009
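In 50 mM imidazole pH 7.2 with 7 mM MgCl2, LmPK (0.1 nM) turned over PEP (0.5 mM) and ADP (0.1 mM) for 1 h at room temperature. Luciferase read-out of ATP.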
Shiga toxin inh: A qHTS for Small Molecule Inhibitors of Shiga Toxin. Vero cells, Shiga toxin protein synthesis inhibition reporter. inhibition, % at 38.7 µM. 9.2% of 290,000 active; in the data active = inhibition mostly above about 28%, no sharp cut-off; inactive = mostly below about 43%
CHX counter: Cycloheximide Counterscreen for Small Molecule Inhibitors of Shiga Toxin | AID 2314, 2010 | max response, % | 12% of 300,000 active | cell reporter, cycloheximide protein synthesis inhibition counterscreen; in the data active = max response mostly above about 13%, no sharp cut-off; inactive = mostly below about 14%; note: read at 38.3 µM for the half of the compounds with a filed dose
FBPA Giardia inh: qHTS Assay for Inhibitors of Fructose-1,6-bisphosphate Aldolase from Giardia Lamblia. 0.71% of 290,000 active. AID 2451, 2010. Potency, µM (series often up to 59.6 µM), actives largely listed as inhibitors. purified Giardia FBPA; note: nearly all actives have a fitted effect of over 55% in size
Target sequence (A8B2U2 whole entry, looked up): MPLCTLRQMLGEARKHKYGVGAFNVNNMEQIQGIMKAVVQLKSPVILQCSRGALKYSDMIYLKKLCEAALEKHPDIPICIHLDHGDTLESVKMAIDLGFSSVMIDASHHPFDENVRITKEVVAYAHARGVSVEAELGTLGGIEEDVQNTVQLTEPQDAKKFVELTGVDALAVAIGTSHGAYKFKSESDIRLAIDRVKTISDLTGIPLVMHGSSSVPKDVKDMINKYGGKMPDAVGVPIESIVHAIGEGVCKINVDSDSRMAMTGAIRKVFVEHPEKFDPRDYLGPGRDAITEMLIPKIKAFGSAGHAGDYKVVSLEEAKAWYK
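Giardia FBPA (40 nM reagent) was preincubated 10 min at RT with compound (up to 57.5 uM final), then substrate plus GAPDH/TPI/NAD/arsenate coupling system with diaphorase/resazurin was added; resorufin fluorescence (525/598 nm) was read after 20 min.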
Hits are given with their value; 0 = inactive; ? = inconclusive; - = no result shown; [ ] = dose if it differs, or a comment. Unless noted, calls come from the whole dose curve; as a rule, active = well fitted curve in the direction sought with a large enough effect; inconclusive = small, poorly fitted or top-dose-only effect, or another doubt; inactive = no such curve, though single readings can be large; an effect the other way counts as inactive or inconclusive.

SMILES | TbPYK inhibitor | Sm TGR inh | LmPK inhibitor | Shiga toxin inh | CHX counter | FBPA Giardia inh
CC(O)c1cccc(-c2ccc(CN3C[C@]4(CO)O[C@@H](CO)C[C@@H]4S3(=O)=O)cc2)c1 (some centres undefined) | 0 | - | - | - | - | -
COc1ccc(CC(=O)N(C)Cc2ccc(OC(F)F)cc2)cc1S(=O)(=O)N1CCOCC1 | 0 | - | - | - | - | -
COc1cc(C(=O)COC(=O)c2cnc(C)cn2)ccc1OC(F)F | 0 | 0 | 0 | 0 | 0 | 0
C=CC[C@H](CC(=O)OC(C)(C)C)C(=O)OC[C@H]1CCCN1C(=O)[C@@H](CC=C)CC(=O)N(CCO)Cc1ccccc1 | 0 | - | - | - | - | -
CCCNC(=O)N1[C@H](c2ccc(C)s2)[C@@H](C)C(=O)[C@@H](C)[C@@H]1c1ccc(C)s1 | 0 | 0 | - | - | - | -
Cc1ccc(Cl)cc1N1CCN(C(=O)c2cnc(N3CCOCC3)c3ccccc23)CC1 | 0 | 0 | - | - | - | -
CCN1C(=O)C(=C2C=C(C)OC(C)=C2)C(=O)N(CC)C1=S | 0 | 0 | 0 | 0 | 0 | 0
CCC(C)[C@H](NC(=O)NC1CCCc2ccccc21)C(=O)O (some centres undefined) | 0 | 0 | 0 | 0 | 0 | 0
Fc1ccc(-c2noc3ncnc(Nc4ccc(F)cc4F)c23)cc1 | 0 | 0 | - | - | - | -
CN1CCN(c2ccc(NC(=O)COc3ccccc3)cc2Cl)CC1 | 0 | 0 | 0 | 82.6 | 44.0 | 0
CCOc1ccc(C2C(C(=O)Nc3ccccc3)=C(C)Nc3nc(SCc4cccc(OC)c4)nn32)cc1 (centres undefined) | 0 | 0 | - | - | - | -
CCc1ccccc1NC(=O)c1ccc(-n2c(C)ccc2C)cc1 | 0 | ? | 0 | 0 | 0 | 0
CCOc1cccc(CN2CCC(CCC(=O)NC3CC3)CC2)c1O | 0 | 0 | 0 | 0 | 0 | 0
O=C1CCC/C1=C/Nc1ccc(Cl)cc1 | 0 | 0 | 0 | 72 | 30 | 0
COC1CC2CCC(C)[C@](O)(O2)C(=O)C(=O)N2CCCCC2C(=O)OC(C(C)CC2CCC(O)C(OC)C2)CC(=O)C(C)/C=C(/C)C(O)C(OC)C(=O)C(C)CC(C)C=CC=C/C=C\1C (some centres undefined) | 0 | - | - | - | - | -
Cc1occc1C(=O)NCCCCc1ccccc1 | 0 | 20µM | 0 | 55 | 23 | 0
O=C(NCCc1ccccc1)c1ccc(=O)oc1 | 0 | 0 | 0 | 0 | 0 | 0
Cc1nc2ccc(NC(=O)COc3ccccc3[N+](=O)[O-])cc2s1 | 0 | 0 | 0 | 0 | 0 | 0
CC(=O)Nc1ccc(SCC(CC(C)C)N2CCN(C)CCC2=O)cc1 (centres undefined) | - | - | - | 0 | 0 | 0
CNC(=O)C(C)Sc1ccc(S(=O)(=O)N2CCOCC2)cn1 (centres undefined) | 0 | 0 | - | - | - | -
Cc1ccc(-n2nnnc2SCc2nnc(-c3ccccc3Br)o2)c(C)c1 | 0 | 0 | 0 | 0 | 0 | 0
O=C(Nc1ccc2ccccc2c1)c1ccccc1F | 0 | 0 | 0 | 0 | 24 | 0
CCOc1ccc2nc(N3C(=O)/C(=C/c4ccccc4)NC3=S)sc2c1 | 0 | 0 | 0 | 177 | 27 | 0
COc1ccc(C2C(C#N)=C(N)SC(N)=C2C#N)cc1OC | 0 | 0 | 0 | 0 | 0 | ?
CCOC(=O)c1ccc(NC(=O)CC2C(=O)OCCN2CC)cc1 (centres undefined) | 0 | 22.4µM | 0 | 0 | 0 | 0
SMILES | TbPYK inhibitor | Sm TGR inh | LmPK inhibitor | Shiga toxin inh | CHX counter | FBPA Giardia inh
O=C(O)CCn1c(SCCOc2ccccc2F)nc2ccccc21 | 0 | 0 | 0 | 0 | 18 | 0
O=C(c1ccccc1)c1ccccc1 | 0 | 0 | - | 0 | 0 | 0
O=C(Cc1cccs1)NCc1ccccc1 | 0 | 0 | 0 | 0 | 0 | 0
COc1ccc2nc(NC(=O)CSc3nnc(C)n3N)sc2c1 | 0 | ? | 0 | 51 | 35 | 0
COc1ccc(OC)c(-n2c(-c3cccc(C)c3)n[nH]c2=S)c1 | 2.51µM | 0 | ? | 0 | 0 | 0
C#CCNC(=O)C1=C[C@H](C)C[C@H](OCc2ccc(CO)cc2)O1 | 0 | - | - | - | - | -
Cc1ccc(C2CCN(C(=S)NC3CCCCC3)C2)cc1 (centres undefined) | 0 | 0 | 0 | 70 | 20 | 0
O=C(O)c1cc(/C=C/C(=O)c2cc(F)ccc2O)c2c(c1)COCO2 | 0 | 28µM | 0 | 0 | 0 | 0
CCSc1nnc2c(n1)[nH]c1c(C)cccc12 | 0 | 0[11.4 µM] | 0 | 0 | 19 | 0
CC1CN(C(=O)Nc2ccc(Br)cc2Cl)CC(C)O1 (centres undefined) | 0 | 0 | 0 | 0 | 0 | 0
O=C1c2ccccc2C(=O)C1Cc1cccc2ccccc12 | 0 | 56µM | 0 | 0 | 20 | ?
CCc1ccccc1NC(=O)CNC(=O)c1ccc(S(=O)(=O)NCc2ccco2)cc1 | 0 | - | - | - | - | -
COc1ccc(C(CC(=O)c2ccccc2)S(=O)(=O)c2ccc(C)cc2)cc1 (centres undefined) | 0 | 0 | ? | 32.7 | 33.8 | 0
O=C(c1ccc2c(c1)OCO2)N1CCN(c2ccc(F)cc2)CC1 | 0 | 0 | 0 | 0 | 18.5 | 0
O=C1N=C(N2CCOCC2)SC1=C1CCCCC1 | 0 | 0 | ? | 81.2 | 74.8 | 0
CC(/C=C/C=C/c1ccccc1)=N/NC(=O)c1ccc2c(c1)OCCO2 | 0 | 0 | 0 | 63.0 | 31.2 | 0
Cc1ccc(OCCCCn2nnc3sc4c(c3c2=O)CCC(C)C4)cc1 (centres undefined) | 0 | 0 | - | - | - | -
Cc1cccc(N2CCN(c3nc4ccccc4c4nnc(C)n34)CC2)c1C | 0 | 0 | - | - | - | -
CCOC(=O)c1c(C)oc2c1c(C(c1cccnc1)N1CCCCC1)c(O)c1ccccc12 (centres undefined) | 0 | 0.71µM | 0 | 95 | 57 | ?
O=C(/C=C/c1ccc(Cl)c([N+](=O)[O-])c1)Nc1ccc(NC(=O)c2ccco2)cc1 | 0 | 0 | 0 | 0 | 0 | 0
Cn1cc(SCC(=O)Nc2nc3ccccc3s2)c2ccccc21 | 0 | 0 | 0 | 0 | 29.0 | 0
COc1ccc(-c2cccc(C(=O)N3CCOCC3)c2)cc1 | 0 | 0 | 0 | 57 | 30 | 0
FCCCOc1ccc(-c2ccnc(-c3ccccc3)n2)cc1 | 0 | 0 | 0 | 81.0 | 27.7 | 0

Screening results deposited in PubChem by National Center for Advancing Translational Sciences (NCATS).
